Assay in all cases: universal protein binding microarray (PBM); transcription factors of Arabidopsis thaliana; high values mean tight binding
The target in one experiment is T1, GST-ANAC092(1-176) (Arabidopsis thaliana, UniProt Q9FKA0 1-176).
T1 sequence: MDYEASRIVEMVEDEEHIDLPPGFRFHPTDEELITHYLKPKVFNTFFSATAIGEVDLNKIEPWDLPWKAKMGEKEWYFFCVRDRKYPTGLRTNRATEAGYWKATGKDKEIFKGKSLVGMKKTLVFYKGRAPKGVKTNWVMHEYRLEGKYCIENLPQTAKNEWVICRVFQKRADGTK
To be noted: protein: recombinant; tags: GST; chain copies: 2; dsDNA, one strand shown. An outline of the steps: (§1)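 GST-tagged proteins (NAC-domain, full-length or DNA-binding-domain) were induced in cells, with zinc acetate supplied for zinc-finger proteins, then purified on glutathione–Sepharose 4B. Each was tested in duplicate at 200 to 500 nM final on custom all-10-mer Agilent 4 × 180K arrays rendered double-stranded by primer extension. The binding value is the normalised enrichment score (E-score) across gapped and ungapped 8-mers.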

In a further experiment the target is T2, GST-ANAC019 NAC domain (Arabidopsis thaliana, UniProt Q9C932 14-162).
T2 sequence: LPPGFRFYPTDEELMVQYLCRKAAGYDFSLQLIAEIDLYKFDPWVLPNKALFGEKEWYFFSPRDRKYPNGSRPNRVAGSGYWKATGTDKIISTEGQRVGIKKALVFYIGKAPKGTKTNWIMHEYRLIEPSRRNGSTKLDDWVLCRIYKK
Conditions: protein: recombinant; tags: GST; chain copies: 2; dsDNA, one strand shown. In a few lines: as §1

The next experiment addresses T3, GST-ATAF1 NAC domain (Arabidopsis thaliana, UniProt Q39013 7-158).
T3 sequence: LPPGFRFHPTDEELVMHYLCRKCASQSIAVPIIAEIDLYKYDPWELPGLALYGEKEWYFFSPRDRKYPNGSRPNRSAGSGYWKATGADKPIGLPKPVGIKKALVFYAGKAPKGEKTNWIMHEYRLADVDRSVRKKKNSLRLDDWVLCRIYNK
To be noted: protein: recombinant; tags: GST; chain copies: 2; dsDNA, one strand shown. In a few lines:
as §1

Experiment [1] concerns the target T4, GST-ANAC092(1-285) full length (Arabidopsis thaliana, UniProt Q9FKA0 1-285).
T4 sequence: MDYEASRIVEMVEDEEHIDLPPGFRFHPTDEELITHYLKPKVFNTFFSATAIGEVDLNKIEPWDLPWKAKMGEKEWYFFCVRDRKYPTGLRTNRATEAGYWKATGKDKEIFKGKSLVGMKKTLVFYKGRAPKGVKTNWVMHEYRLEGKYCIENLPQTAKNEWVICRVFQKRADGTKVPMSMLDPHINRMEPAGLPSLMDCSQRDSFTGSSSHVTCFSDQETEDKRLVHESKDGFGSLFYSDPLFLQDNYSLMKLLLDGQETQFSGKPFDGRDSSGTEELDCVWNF
To be noted: protein: recombinant; tags: GST; chain copies: 2; dsDNA, one strand shown. An outline of the steps:
as §1

The next experiment concerns the target T5, GST-NAP(1-166) (Arabidopsis thaliana, UniProt O49255 1-166).
T5 sequence: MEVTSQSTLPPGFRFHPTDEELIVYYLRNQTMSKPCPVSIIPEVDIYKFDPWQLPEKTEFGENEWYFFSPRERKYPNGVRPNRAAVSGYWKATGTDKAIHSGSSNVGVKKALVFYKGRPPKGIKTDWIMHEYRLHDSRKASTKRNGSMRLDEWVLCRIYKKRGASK
Conditions: protein: recombinant; tags: GST; chain copies: 2; dsDNA, one strand shown. An outline of the steps: as §1

The next experiment deals with T6, GST-NST2(1-184) (Arabidopsis thaliana, UniProt Q9M274 1-184).
T6 sequence: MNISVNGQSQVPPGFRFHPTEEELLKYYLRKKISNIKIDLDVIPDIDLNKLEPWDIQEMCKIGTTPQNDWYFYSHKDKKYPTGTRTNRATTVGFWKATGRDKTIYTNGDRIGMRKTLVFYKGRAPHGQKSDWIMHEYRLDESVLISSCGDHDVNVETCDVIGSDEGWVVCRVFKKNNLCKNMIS
To be noted: protein: recombinant; tags: GST; chain copies: 2; dsDNA, one strand shown. In a few lines: as §1

The next experiment addresses T7, GST-SND1(1-203) (Arabidopsis thaliana, UniProt Q9LPI7 1-203).
T7 sequence: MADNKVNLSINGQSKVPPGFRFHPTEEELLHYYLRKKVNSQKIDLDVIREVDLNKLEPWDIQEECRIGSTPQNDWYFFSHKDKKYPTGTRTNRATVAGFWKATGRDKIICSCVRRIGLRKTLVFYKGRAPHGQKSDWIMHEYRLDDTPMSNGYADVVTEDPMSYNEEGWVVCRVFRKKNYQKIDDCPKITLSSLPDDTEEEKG
To be noted: protein: recombinant; tags: GST; chain copies: 2; dsDNA, one strand shown. In a few lines: as §1

A further experiment has as its target T8, GST-VND3 NAC domain (Arabidopsis thaliana, UniProt Q9FH59 12-162).
T8 sequence: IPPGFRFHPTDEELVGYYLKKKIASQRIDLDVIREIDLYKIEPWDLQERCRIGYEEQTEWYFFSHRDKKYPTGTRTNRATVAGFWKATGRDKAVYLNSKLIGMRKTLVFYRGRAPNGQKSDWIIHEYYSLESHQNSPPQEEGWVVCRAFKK
To be noted: protein: recombinant; tags: GST; chain copies: 2; dsDNA, one strand shown. In a few lines:
as §1

For a further experiment, the target named is T9, GST-VND7 NAC domain (Arabidopsis thaliana, UniProt Q9C8W9 9-158).
T9 sequence: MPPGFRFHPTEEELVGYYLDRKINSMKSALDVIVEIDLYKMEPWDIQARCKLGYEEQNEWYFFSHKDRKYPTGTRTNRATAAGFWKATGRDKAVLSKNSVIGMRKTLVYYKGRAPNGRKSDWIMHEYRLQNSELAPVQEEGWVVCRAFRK
To be noted: protein: recombinant; tags: GST; chain copies: 2; dsDNA, one strand shown. An outline of the steps: as §1

The target of the next experiment is T10, GST-ANAC055(1-171) (Arabidopsis thaliana, UniProt Q9LDY8 1-171).
T10 sequence: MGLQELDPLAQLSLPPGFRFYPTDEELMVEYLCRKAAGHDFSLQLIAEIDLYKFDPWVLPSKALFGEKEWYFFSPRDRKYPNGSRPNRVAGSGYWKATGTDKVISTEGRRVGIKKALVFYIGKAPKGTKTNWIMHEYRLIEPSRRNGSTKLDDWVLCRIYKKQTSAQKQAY
Conditions: protein: recombinant; tags: GST; chain copies: 2; dsDNA, one strand shown. An outline of the steps:
as §1

The target of the next experiment is T11, GST-NTL8 NAC domain (Arabidopsis thaliana, UniProt Q9XIN7 14-156).
T11 sequence: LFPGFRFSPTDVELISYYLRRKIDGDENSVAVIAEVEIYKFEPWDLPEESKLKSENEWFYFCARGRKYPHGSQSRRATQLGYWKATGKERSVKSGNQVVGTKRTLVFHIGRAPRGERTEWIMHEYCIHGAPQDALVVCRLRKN
To be noted: protein: recombinant; tags: GST; chain copies: 2; dsDNA, one strand shown. In a few lines:
as §1

For a further experiment, the target named is GST-NTL6(1-168) (Arabidopsis thaliana, UniProt Q9SCK6 1-168). To be noted: protein: recombinant; tags: GST; chain copies: 2; dsDNA, one strand shown. In a few lines:
as §1

A further experiment addresses GST-WRKY1(266-371) (Arabidopsis thaliana, UniProt Q9SI37 266-371). Conditions: protein: recombinant; tags: GST; dsDNA, one strand shown. An outline of the steps: as §1

Chain of GST-NTL6(1-168) (Q9SCK6 1-168): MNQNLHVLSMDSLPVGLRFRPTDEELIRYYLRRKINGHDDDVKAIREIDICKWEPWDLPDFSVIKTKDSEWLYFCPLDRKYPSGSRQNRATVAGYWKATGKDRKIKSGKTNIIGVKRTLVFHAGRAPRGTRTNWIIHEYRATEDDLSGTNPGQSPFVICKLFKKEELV
Chain of GST-WRKY1(266-371) (Q9SI37 266-371): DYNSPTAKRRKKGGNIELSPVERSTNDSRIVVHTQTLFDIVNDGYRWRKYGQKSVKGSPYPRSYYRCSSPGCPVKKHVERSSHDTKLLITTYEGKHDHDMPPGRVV

With AGCGTAAA, the binding signal amounted to 0.223 E-score in the experiment with GST-ANAC092(1-176); 0.0508 E-score in the experiment with GST-ANAC019 NAC domain; 0.12 E-score with GST-ATAF1 NAC domain; 0.241 E-score in experiment [1]; 0.126 E-score with GST-NAP(1-166); 0.244 E-score with GST-NST2(1-184). Further, the binding signal is 0.413 E-score with GST-SND1(1-203), 0.15 E-score with GST-VND3 NAC domain and 0.119 E-score with GST-VND7 NAC domain.
For CGTACGCA, the binding signal turned out to be 0.392 E-score in the experiment with GST-ANAC092(1-176); 0.359 E-score in the experiment with GST-ANAC019 NAC domain; 0.328 E-score in the experiment with GST-ANAC055(1-171); 0.291 E-score with GST-ATAF1 NAC domain; 0.433 E-score in [1]; 0.365 E-score in the experiment with GST-NAP(1-166). Also, the binding signal with GST-NST2(1-184) came out at 0.24 E-score; in the experiment with GST-NTL8 NAC domain, 0.0905 E-score; in the experiment with GST-SND1(1-203) it was 0.32 E-score; with GST-VND3 NAC domain, 0.378 E-score; in the experiment with GST-VND7 NAC domain, 0.341 E-score.
In the case of CGTCAACA, the binding signal in the experiment with GST-ANAC092(1-176) worked out at 0.149 E-score; with GST-NTL6(1-168), 0.0991 E-score; in the experiment with GST-ANAC019 NAC domain, 0.0912 E-score; with GST-ANAC055(1-171), 0.135 E-score; with GST-ATAF1 NAC domain, 0.156 E-score; in experiment [1], 0.196 E-score. The binding signal was 0.116 E-score with GST-NAP(1-166); 0.111 E-score with GST-NST2(1-184); 0.181 E-score with GST-SND1(1-203); 0.0753 E-score with GST-VND3 NAC domain; 0.435 E-score in the experiment with GST-WRKY1(266-371).
Consider CCTTACCC, for which the binding signal was determined as 0.366 E-score with GST-NTL6(1-168); 0.0872 E-score in experiment [1]; 0.404 E-score in the experiment with GST-NTL8 NAC domain; 0.167 E-score with GST-SND1(1-203); 0.0668 E-score in the experiment with GST-VND3 NAC domain; 0.0637 E-score with GST-VND7 NAC domain.
Turning to ATGCGTAA, the binding signal turned out to be 0.319 E-score in the experiment with GST-ANAC092(1-176); 0.108 E-score with GST-ANAC055(1-171); 0.115 E-score with GST-ATAF1 NAC domain; 0.356 E-score in experiment [1]; 0.175 E-score in the experiment with GST-NAP(1-166); 0.243 E-score with GST-NST2(1-184). In addition, the binding signal worked out at 0.436 E-score with GST-SND1(1-203), 0.217 E-score with GST-VND3 NAC domain and 0.188 E-score with GST-VND7 NAC domain.
On to GTCAACAA, for which the binding signal turned out to be 0.0834 E-score with GST-NTL6(1-168); 0.163 E-score in the experiment with GST-ANAC055(1-171); 0.191 E-score with GST-ATAF1 NAC domain; 0.136 E-score in experiment [1]; 0.075 E-score with GST-NAP(1-166); 0.101 E-score with GST-NST2(1-184). Further, the binding signal in the experiment with GST-NTL8 NAC domain is 0.0573 E-score; in the experiment with GST-SND1(1-203), 0.177 E-score; in the experiment with GST-VND7 NAC domain it was 0.07 E-score; with GST-WRKY1(266-371), 0.478 E-score.

The record behind these values is PMC4081100, “A DNA-binding-site landscape and regulatory network analysis for NAC transcription factors in Arabidopsis thaliana”.
